From PubChem BioAssay AID1650 (Southern Research Specialized Biocontainment Screening …, 2009)
Potency and affinity values are given separately. Activity calls are given as the source filed them. How the calls were made is not given here.

assay: host cell cytotoxicity of antiviral hits, dose response, cytotoxicity control for West Nile virus antiviral project, secondary assay (AID 1650); conditions: Mammalian host cell viability, cytotoxicity counter-screen; series mostly up to 10 µM; viability: at the top concentration

SMILES	viability
CCC(C)c1ccccc1NC(=O)COC(=O)c1ccc2[nH]c3c(c2c1)CCCC3 (centres undefined)	72% (inactive)
Cc1cc(C)cc(SCc2noc(C(=O)NCCN(C)C)c2C(=O)NCCN(C)C)c1	86.1% (inactive)
Cc1cc(F)ccc1N1CCC(N2CCN(C(C)C)C(CCO)C2)CC1 (centres undefined)	89.4% [at 20 µM] (inactive)
CCOc1ccc(-c2cc(C(=O)NCCCN3CCN(CC)CC3)c3ccccc3n2)cc1	82% (inactive)
Cc1ccc(-n2ncc(C(=O)Nc3ccc(Cl)cc3)c2C2CCNCC2)cc1C	82.5% [at 20 µM] (inactive)
CN(C)CCNc1oc(COc2ccc(-c3ccccc3)cc2)nc1C#N	84.9% (inactive)
O=C(Oc1ccccc1)c1ccc(-n2cnnn2)cc1	82.2% (inactive)
CCN(CC)CCNc1ncnc2c1sc1nc(N3CCCC3)c3c(c12)CC(C)(C)OC3	75.2% [at 20 µM] (inactive)
CCOc1ccc(NC(=O)Cn2c(=O)n(CCCC(=O)NC3CCN(Cc4ccccc4)CC3)c(=O)c3ccccc32)cc1	86.5% (inactive)
Nc1nonc1-n1nnc(C(=O)N/N=C/c2ccccc2Cl)c1CSc1ccccc1	92.5% [at 20 µM] (inactive)
CCCCCn1c(N2CCC(Cc3ccccc3)CC2)nc2c1c(=O)[nH]c(=O)n2C	71.8% (inactive)
Cc1cc(C)nc(S/C=C/C(=O)c2ccccc2F)n1	77.7% [at 20 µM] (inactive)
Cc1cc(C)cc(OC(=O)CS(=O)c2ccc(C(F)(F)F)cc2[N+](=O)[O-])c1 (centres undefined)	91.1% (inactive)
O=C(CN1CCCC1)Nc1ccc(-c2nc3cc(NC(=O)CN4CCCC4)ccc3o2)cc1	82.9% (inactive)
Cc1cc(N2CCN(C)CC2)nc2ccc(NC(=S)N3CCN(c4ccccn4)CC3)cc12	73.7% (inactive)
O=c1c(-c2ccccc2)c1-c1ccccc1	80.4% (inactive)
C/C(N)=C(/C#N)C(=O)COC(=O)c1cc(-c2ccc(Br)cc2)nc2ccccc12	72.3% (inactive)
CC12CC3(C)CC(C)(C1)CC(C(=O)NCC(=O)O)(C2)C3	82.8% (inactive)
CC(=O)Nc1ccccc1N(CC(O)Cn1c2ccccc2c2ccccc21)S(=O)(=O)c1ccc(C)cc1 (centres undefined)	88.5% [at 20 µM] (inactive)
C/C(=N\OC(=O)c1ccc(F)cc1)c1nccs1	92.5% [at 20 µM] (inactive)

SMILES	viability
CN1C(=O)/C(=C\C(=O)c2cccs2)c2ccccc21	80% (inactive)
CC1CCCC(C)N1CCCNC(=O)c1cc2c(s1)-c1ccccc1OC2 (centres undefined)	75.3% (inactive)
N#CC(C(=O)NC1CCCCC1)c1nc2ccccc2nc1N1CCN(c2ccc(F)cc2)CC1 (centres undefined)	86.4% [at 20 µM] (inactive)
COc1cc([C@H]2c3[nH]c4ccccc4c3C[C@H]3C(=O)N4[C@@H](c5cc(OC)c(OC)c(OC)c5)c5[nH]c6ccccc6c5C[C@H]4C(=O)N23)cc(OC)c1OC	77.5% [at 20 µM] (inactive)
Cc1c(NC(=O)COC(=O)c2cc(-c3ccc(-c4ccccc4)cc3)nc3ccccc23)c(=O)n(-c2ccccc2)n1C	73.5% [at 5 µM] (inactive)
CC(C)(C)c1ccc(C(=O)O/N=C(\N)c2ccccc2)cc1	90.3% [at 20 µM] (inactive)
COc1ccc(-c2csc(NC3OC(=O)c4ccccc43)n2)cc1 (centres undefined)	89.2% [at 20 µM] (inactive)
Cc1ccc(NC2=C/C(=N/S(=O)(=O)c3cccs3)c3ccccc3C2=O)cc1	78.3% [at 20 µM] (inactive)
CCOC(=O)c1c(CN2CCN(C)CC2)n(C)c2cc(Br)c(OC)cc12	75.1% [at 20 µM] (inactive)
C/C(=N\Nc1nnc(-c2ccccc2)c(-c2ccccc2)n1)c1cccc([N+](=O)[O-])c1	82.4% (inactive)
CCCN(CCC)CCCNC(=S)Nc1ccc2nc(N3CCCC3)cc(C)c2c1	78% [at 20 µM] (inactive)
COc1cc(CNC(C)(C)CO)cc(Br)c1OCc1ccc(Cl)cc1Cl	74.1% [at 20 µM] (inactive)
O=C(CSc1nc2ccccc2c(=O)n1-c1ccc(F)cc1F)Nc1ccc2c(c1)CCC2	71.6% [at 20 µM] (inactive)
Cc1cccc(N(CC(=O)NCc2ccco2)C(=O)CCC(=O)Nc2ccccn2)c1C	72.5% [at 20 µM] (inactive)
O=C(CSc1nc2ccccc2c(=O)n1-c1ccc(F)cc1F)Nc1ccc(N2CCOCC2)cc1	86% [at 20 µM] (inactive)
O=C(/C=C/c1ccc2c(c1)OCO2)Nc1ccc(Cl)cn1	95.4% [at 20 µM] (inactive)
COc1cc(C(=O)N/C(=C/c2ccc(F)cc2)C(=O)NC(C(=O)O)c2ccccc2)cc(OC)c1OC (centres undefined)	93.4% (inactive)
COc1ccc(-n2cc(CNCCCn3ccnc3)c(-c3cccc(F)c3)n2)cc1	91.3% [at 20 µM] (inactive)
COc1ccc(N2C(=O)C(C)(C)C2c2c(O)ccc3ccccc23)cc1 (centres undefined)	93.8% (inactive)
